Compound activity: PubChem BioAssay, National Center for Advancing Translational Sciences (NCATS)
Compounds with a hit are over-represented: about 8.7% of the library has one in this group of screens.
G9a block: blocks human histone lysine methyltransferase G9a; Q96KQ7; Potency, µM (series often up to 102 µM), for inactives: at the highest dose activity, negative = inhibition, hits mostly inhibitors; G9a H3K9 monomethylation, AlphaScreen, 2 h; actives 8.8% (n = 350,000); further: on the % scale 0 is the no-effect control and ±100 the full control effect; nearly all actives have a fitted effect of over 75% in size
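G9a (20 nM) preincubated 15 min RT with compounds, then 500 nM biotinylated H3K9 peptide and 20 uM SAM added; 2 h RT reaction. Monomethyl-H3K9 product detected by AlphaScreen with anti-H3K9me1 antibody, streptavidin donor and anti-rabbit IgG acceptor beads.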
HP1b binding inh: blocks HP1-beta chromodomain binding to methylated histone tails. P83916. actives 0.56% (n = 390,000). AlphaScreen HP1-beta / biotin-H3K9me3 peptide binding. Potency, µM (titrated, usually from 114 µM), for the others: at the top dose activity change, negative = inhibition, actives largely listed as inhibitors; further: nearly all actives have a fitted effect of over 70% in size
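HP1-beta protein (50 nM final) preincubated 30 min at room temperature with biotinylated H3(1-18)K9me3 peptide (50 nM) in PBS pH 7.4, 0.01% Tween-20, then compound added for 30 min. AlphaScreen streptavidin donor/nickel chelate acceptor beads (10 ug/mL final), 30 min dark, luminescence read.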
Sfp inh: blocks B. subtilis Sfp PPTase activity; Q9F4F7; actives 3.5% (n = 310,000); Biochemical Sfp PPTase activity, qHTS; AID 1490; Potency, µM, inactives show largest response in the series, negative = inhibition, most hits filed as inhibitors;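 further: the enzyme is Sfp with the accession as filed and its product quenches rhodamine fluorescence; 0% = enzyme reaction without inhibitor and -100% = no enzyme wells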
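With Hepes-Na pH 7.6 buffer containing 10 mM MgCl2, Sfp (15 nM) modified BHQ-2-YbbR (12.5 uM) using rhodamine-CoA (5 uM). Two reads 30 minutes apart at 525/598 nm yielded each well's rate.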
JMJD2A Tudor: JMJD2A Tudor domain (human) inhibition. O75164. AlphaScreen JMJD2A-Tudor / H3K4me3 peptide binding. Potency, µM (series often up to 114 µM), for inactives: top-dose activity change, negative = inhibition, hits mostly inhibitors. actives 4.4% (n = 390,000); further: on the % scale 0 is the no-effect control and ±100 the full control effect; nearly all actives have a fitted effect of over 50% in size
Target sequence (O75164 whole entry, looked up, the tested form may be a part): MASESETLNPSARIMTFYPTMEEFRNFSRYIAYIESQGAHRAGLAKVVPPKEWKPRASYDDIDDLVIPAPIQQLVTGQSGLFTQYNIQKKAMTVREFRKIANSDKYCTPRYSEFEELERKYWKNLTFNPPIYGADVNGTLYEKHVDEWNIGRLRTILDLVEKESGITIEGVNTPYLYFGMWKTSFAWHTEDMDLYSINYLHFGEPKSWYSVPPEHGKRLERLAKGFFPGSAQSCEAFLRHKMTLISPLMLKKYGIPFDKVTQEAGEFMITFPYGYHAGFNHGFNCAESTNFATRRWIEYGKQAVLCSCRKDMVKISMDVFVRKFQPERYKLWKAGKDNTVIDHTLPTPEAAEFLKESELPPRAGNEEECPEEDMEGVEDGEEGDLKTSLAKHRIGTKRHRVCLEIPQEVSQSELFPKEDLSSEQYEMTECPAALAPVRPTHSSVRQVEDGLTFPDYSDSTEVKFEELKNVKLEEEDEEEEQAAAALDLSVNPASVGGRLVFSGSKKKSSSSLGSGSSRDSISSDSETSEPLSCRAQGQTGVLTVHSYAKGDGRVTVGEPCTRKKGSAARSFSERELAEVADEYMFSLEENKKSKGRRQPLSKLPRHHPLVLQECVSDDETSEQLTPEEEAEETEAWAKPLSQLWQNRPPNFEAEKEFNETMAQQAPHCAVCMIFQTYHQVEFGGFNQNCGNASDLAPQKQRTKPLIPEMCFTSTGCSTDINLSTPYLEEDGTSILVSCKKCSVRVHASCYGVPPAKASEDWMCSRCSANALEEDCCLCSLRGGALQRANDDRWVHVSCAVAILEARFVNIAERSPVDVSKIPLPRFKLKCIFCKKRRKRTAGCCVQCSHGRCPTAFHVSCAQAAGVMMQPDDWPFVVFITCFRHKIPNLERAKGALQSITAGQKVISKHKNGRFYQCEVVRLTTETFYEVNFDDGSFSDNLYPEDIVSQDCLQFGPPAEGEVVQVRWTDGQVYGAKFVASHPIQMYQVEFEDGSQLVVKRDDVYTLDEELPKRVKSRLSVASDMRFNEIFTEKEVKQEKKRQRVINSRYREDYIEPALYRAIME
12-LOX inh: inhibitors of human 12S-lipoxygenase ALOX12. P18054. actives 1.1% (n = 580,000). Potency, µM (top dose mostly 108 µM), for the others: top-dose activity change, negative = inhibition, hits mostly inhibitors. purified 12hLO, xylenol orange hydroperoxide absorbance; further: on the % scale 0 is the no-effect control and ±100 the full control effect
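Purified human 12hLO (150 nM final) in 25 mM Hepes, 0.01% Triton X-100, pH 7.0 was preincubated 15 min at room temperature with compound. Then 40 uM arachidonic acid was added, 30 min. Hydroperoxide was read by Fe-XO absorbance ratio 573/405 nm.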
BAZ2B block: BAZ2B (human) inhibition; Q9UIF8; AlphaScreen BAZ2B-H3K14Ac peptide displacement; Potency, µM (doses to about 114 µM), without a hit: top-dose activity change, negative = inhibition, most hits filed as inhibitors; actives 4.4% (n = 360,000); further: on the % scale 0 is the no-effect control and ±100 the full control effect; nearly all actives have a fitted effect of over 60% in size
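AlphaScreen displacement of biotin-H3(5-23)K14Ac peptide (50 nM final) from BAZ2B (50 nM final) in PBS pH 7.4, 0.01% Tween-20; complex preformed 30 min RT, then compounds (top 110 uM) 30 min RT, beads 20 min dark.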
Starred values were filed as active, the others as inactive; ? = inconclusive; nt = no result shown; [ ] = remark or other dose. The call rests on the fitted dose curve; in most records, active means well fitted curve in the direction sought with a large enough effect; inconclusive means small, poorly fitted or top-dose-only effect, or another doubt; inactive means no such curve, though single readings can be large; an effect the other way counts as inactive or inconclusive. Potency means the concentration at half of the fitted maximal effect.

SMILES	G9a block	HP1b binding inh	Sfp inh	JMJD2A Tudor	12-LOX inh	BAZ2B block
C=Cc1ccc(CN2C(=O)N(c3ccc(C(C)=O)cc3)S(=O)(=O)c3ccccc32)cc1	nt	nt	nt	nt	-61.6%	nt
CCn1ccnc1CN1CCc2c([nH]c3ccccc23)C1C(C)(C)C (stereo unspecified)	?	-4.4%	3.5%	?	6.2%	?
CN(C)c1ccc(/C=N\Nc2ccccn2)cc1	39.8µM*	?	-5.9%	?	?	25.1µM*
Cc1ccc(S(=O)(=O)N2CCCCC2)cc1NC(=O)COC(=O)C1CC2C=CC1C2 (stereo unspecified)	20.6%	1.6%	22.7%	-16.0%	12.0%	2.2%
Cc1cccc(Cn2c(N3CCN(C)CC3)nc3c2c(=O)n(C)c(=O)n3C)c1	20µM*	16.6%	8.4%	-12.9%	-16.8%	-36.7%
Cc1noc(C)c1CSc1nnc(-c2ccccc2F)n1CCc1ccccc1	39.8µM*	50.2%	-11.1%	-12.7%	-1.8%	5.9%
COc1ccc(NC(=O)Nc2cccnc2)cc1	4.5%[59 µM]	33.9%	16.1%	2.8%	-2.5%	-20.8%
O=C(CSc1nnc(CNC(=O)c2ccccc2)o1)Nc1nccs1	35.1%	49.2%	13.3%	?	10.7%	79.4µM*
CN1CCN(S(=O)(=O)c2cccc(C(=O)Nc3cc(C(F)(F)F)ccc3N3CCCCC3)c2)CC1	44.7µM*	11.9%	nt	-31.1%	-7.9%	-11.0%
CCC(=O)Nc1nnc(SCc2ccc(F)cc2)s1	8.91µM*	45.5%	10.6%	2.9%	28.7%	0.6%
CC(C(=O)Nc1ccc(C(=O)O)c(O)c1)N1C(=O)/C(=C\c2ccco2)SC1=S (stereo unspecified)	14.1µM*	20.7%	50.1µM*	6.6%	nt	28.2µM*
CC(=O)c1cc2c(cc1NC(=O)CCCC(=O)O)OCO2	-4.2%	35.8%	25.1%	-2.6%	247.7%	8.7%
Fc1ccccc1-c1nc2c(s1)CCc1onc(-c3ccc(Br)cc3)c1-2	nt	8.8%	nt	-5.8%	-24.7%	nt
CCCC(=O)Nc1ccc2c(c1)nc(CN1CCN(C(C)=O)CC1)n2C	50.1µM*	28.7%	-0.9%	9.7%	0.0%	1.5%[57.1 µM]
COC(=O)CCC(=O)NCc1ccccc1	nt	nt	nt	nt	1.8%	nt
COc1cccc(-c2nnc(SCC(=O)Nc3cc(C)on3)n2C)c1	50.1µM*	16.6%	19.2%	-4.2%	?	-1.6%
COCCc1noc([C@@H]2CN(Cc3cccc(C#N)c3)C[C@H]2CO)n1	nt	nt	nt	nt	35.8%	nt
O=C(Nc1cc(F)cc(F)c1)N1CCC(Oc2ncccc2C(=O)N2CCCCC2)C1 (stereo unspecified)	nt	nt	nt	nt	27.4%	nt
Cc1ccc(CC(=O)NC(C)C(=O)N2CCN(c3ccccn3)CC2)cc1 (stereo unspecified)	nt	nt	nt	nt	-4.7%	nt
CCOC(=O)c1c(NC(=O)c2cc(-c3ccc(Br)cc3)on2)sc(C)c1C	2.82µM*	-9.8%	nt	-18.8%	-5.2%	3.1%
CCc1ccccc1NC(=O)c1cc2sccc2n1C	?	0.3%	-4.8%	?	?	-0.2%
CCc1ccc(Nc2nnc(SCC(=O)NC(=O)CN3CCCC3=O)s2)cc1	6.31µM*	-5.7%	nt	?	-12.1%	?
CN1CCN(S(=O)(=O)c2ccc(N(C)Cc3ccc(OC(F)F)cc3)c([N+](=O)[O-])c2)CC1	8.9%[0.501 µM]	?	nt	?	?	50.1µM*
O=C1CC(c2ccc(OCc3ccc(F)cc3)cc2)c2cn[nH]c2N1 (stereo unspecified)	nt	nt	nt	nt	53.2%	nt
COc1cc(OC)cc(-c2nnc(SCC(=O)N3CCCC3)o2)c1	9.9%[59 µM]	24.9%	8.8%	-9.0%	0.0%	6.8%
SMILES	G9a block	HP1b binding inh	Sfp inh	JMJD2A Tudor	12-LOX inh	BAZ2B block
O=C(NNC(=O)C1CCCCC1)C(=O)NC1CCCCC1	10µM*	9.2%	-1.1%	?	9.4%	0.8%
CC(C)C[C@@H](CN1CCCC1CN1C(=S)NC[C@@H]1Cc1ccc(O)cc1)N1C[C@H](Cc2ccccc2)N(CC2CCCCCC2)C1=S (stereo partly specified)	nt	40.9%	nt	-25.2%	?	nt
COC(=O)c1ccc(C2/C(=C(/O)c3ccc(Cl)cc3)C(=O)C(=O)N2C2CCS(=O)(=O)C2)cc1 (stereo unspecified)	44.7µM*	-15.6%	0.9%	89.1µM*	?	?
O=C(N/N=C/C=C/c1ccc([N+](=O)[O-])cc1)c1cccs1	39.8µM*	25.1%	-29.9%	-29.7%	0.0%	50.1µM*
CC(C)Nc1nc(NC(C)C)nc(OCCOC(=O)c2ccccc2)n1	1.2%	41.2%	21.0%	-1.7%	-14.5%	-2.3%
CC1(C)CC(=O)C(Sc2nnc(-c3ccc(O)cc3)n2CC2CCCO2)C(=O)C1 (stereo unspecified)	28.2µM*	42.2%	44.7µM*	-21.4%	?	?
CC(=O)Nc1cc(NC(C)=O)cc(C(=O)OCC(=O)c2ccc3c(c2)OCO3)c1	10µM*	21.8%	nt	-24.8%	-8.9%	-26.6%
COc1cc(/C=C\C(=O)O)cc(S(=O)(=O)N2CCCCCC2)c1OC	nt	28.0%	9.7%	-20.5%	-2.8%	-6.8%
O=C(O)c1ccccc1NS(=O)(=O)c1cccc(C(F)(F)F)c1	-6.1%[2.33 µM]	8.2%	6.5%	-26.8%	-25.2%	-10.9%
CN1C[C@H](NCc2cccc3c2OCO3)CCC[C@@H](C(=O)NCc2cc(F)cc(F)c2)CC1=O	nt	nt	nt	nt	0.6%	nt
O=C(CCc1ccc(S(=O)(=O)NC2CCCCC2)cc1)NCc1ccccn1	?	30.8%	39.8µM*	-4.2%	0.4%	-38.8%
CCOC(=O)C(C)N1C(=O)S/C(=C/c2cc(C)n(-c3ccccn3)c2C)C1=O (stereo unspecified)	6.7%[12.7 µM]	-31.3%	-4.4%	56.2µM*	-14.4%	?
CC(=O)C1=C(c2ccccc2)NC(=O)NC1c1ccc2c(c1)OCO2 (stereo unspecified)	nt	9.1%	2.2%	-12.2%	24.7%	-6.4%
CC[n+]1c(/C=C/C=C2/N(C)c3ccccc3C2(C)C)sc2ccccc21	8.91µM*	nt	nt	nt	nt	nt
CCN1CC(c2ccccc2)CC2(CCN(C(=O)Nc3ccccc3)CC2)C1 (stereo unspecified)	nt	nt	nt	nt	10.7%	nt
CONC(=O)C(NC(=O)c1ccc(Cl)cc1Cl)C(C)C (stereo unspecified)	nt	nt	nt	nt	26.5%	nt
